Laboratory results: PubChem BioAssay (NCATS)
A number with no mark means an inactive call. Results filed as inconclusive are left out. Calls of active or inactive are those of the source. Unless noted, calls come from the whole dose curve; as a rule, active = well fitted curve in either direction with a large enough effect (not every such curve was filed as active); inconclusive = small, poorly fitted or top-dose-only effect, or another doubt; inactive = flat fitted curve, though single readings scatter.

Columns and labels:
[1] = molecular target: Lysosomal acid glucosylceramidase (Homo sapiens) (UniProt P04062); assay: Glucocerebrosidase-p2 (AID 348; in the data active = potency below about 10 µM; note: potency is the fitted concentration of half-maximal effect); conditions: purified GBA, blue fluorogenic substrate, 40 min
In short: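 Compounds titrated from 0.6 nM upwards against 0.2 nM enzyme in pH 5.9 citric acid/KH2PO4, taurocholate, tween-20; blue fluorogenic substrate 80 uM, 40 min room temperature, stopped and read Ex 365/Em 440 for AC50.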

[2] = AP1 Signaling Pathway (AID 357); conditions: ME-180 AP-1-bla reporter, EGF-induced, beta-lactamase ratio, 5 h; at 7.69 µM (top of the series) unless noted;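 note: ME-180 reporter cells stimulated with EGF at its EC50 level; % is set by controls: 0 for no effect and ±100 for the full control effect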
In short: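 AP-1-bla ME-180 cells, Opti-MEM + 0.5% dialyzed FBS, plated overnight 37 °C. Cpd titration + EC50 EGF, 5 h 37 °C. CCF4 2.5 h RT; ex 405, em 460/530 ratio → %activity, AC50.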

[3] = molecular target: Cytochrome P450 1A2 (Homo sapiens) (UniProt P05177); assay: p450-cyp1a2 (AID 410; calls by dose curve; note: potency is the fitted concentration of half-maximal effect;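 for activity change, negative = inhibition: -100% = full effect of reference inhibitor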); conditions: recombinant CYP1A2, luciferin-ME demethylation, luminescence; series mostly up to 11.4 µM
In short: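 20nM CYP1A2 with 100uM Luciferin-ME (at Km) in 100mM KPO4; compound preincubated 10 min, NADPH regeneration added, 60 min at room temperature. Luciferin quantified by luminescence after detection reagent; normalized to 57 uM furafylline.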

[4] = NFAT Signaling Pathway (AID 444); conditions: Jurkat NFAT-bla M1, carbachol, beta-lactamase ratio, 5 h; at 7.69 µM (top of the series) unless noted;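 note: carbachol stimulus at about its EC50 of 1 µM final; % is set by controls: 0 for no effect and ±100 for the full control effect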
In short: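 Read-out: CCF4 FRET ratio (460 nm/530 nm) after 1 h RT dye loading, used for %activity and AC50 from titration series. Cells: Jurkat NFAT-β-lactamase/M1 line, treated with compound plus 1 uM carbachol for 5 h, 37 °C.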

[5] = Stat Signaling Pathway (AID 446); conditions: ME-180 (cervical carcinoma) SIE beta-lactamase reporter, IL-6 stimulated, 5 h; at 7.69 µM (top of the series) unless noted;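 note: ME-180 cervical cancer cells given 40 pM IL-6 alongside compound; SIE-controlled beta-lactamase reporter measured as 460/530 nm FRET emission ratio; % is set by controls: 0 for no effect and ±100 for the full control effect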
In short: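 IL-6/STAT signaling read in ME-180 cells via an SIE beta-lactamase reporter. Stimulus was 40 pM IL-6 (its AC50) for 5 hrs, so both activation and inhibition register.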

[6] = molecular target: Glucocorticoid receptor (Homo sapiens) (UniProt P04150); assay: GR-GFP Redistribution (AID 450;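 active = compounds whose dose series gives a full or clear partial fitted curve of increased nuclear translocation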; note: potency is the fitted concentration of half-maximal effect); conditions: U2OS GR-GFP nuclear translocation, laser cytometry, 2 h
[7] = molecular target: Glucocorticoid receptor (Homo sapiens) (UniProt P04150); assay: GR-EFC Redistribution (AID 451; calls by dose curve; note: potency is the fitted concentration of half-maximal effect); conditions: CHO-K1 GR-EFC translocation, beta-gal luminescence, 2 h
In short: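 Translocation of GR-ED fusion to nuclear EA restores b-gal, read by luminescence after 1 h room-temperature detection. Engineered CHO-K1 biosensor cells, 1,000/well, exposed 2 h at 37 C to titrations up to 46 uM final.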

[8] = molecular target: Mitogen-activated protein kinase 10 (Mus musculus) (UniProt Q61831); assay: JNK3 AlphaScreen Assay (AID 530); conditions: JNK3 lysate, c-Jun phosphorylation; series mostly up to 11.4 µM;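 note: kinase came from lysate of stimulated human HepG2 cells; signal reports phosphorylation of biotinylated GST-cJun 1-79 at Ser73 with 10 µM ATP; % is set by controls: 0 for no effect and ±100 for the full control effect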
In short: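 Compound titrations were preincubated 15 minutes at room temperature with substrate, antibody and pre-activated JNK3-containing HepG2 lysate. Reactions were started with 10 uM ATP and stopped with EDTA-containing bead buffer for AlphaScreen detection.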

[9] = molecular target: 3',5'-cyclic-AMP phosphodiesterase 4B (Homo sapiens) (UniProt Q07343); assay: qHTS Assay for Inhibitors of PDE-IV (AID 607; active = well fitted activation curve with a large enough effect in the main read-out, with a control signal flat, not every such curve was filed as active; note: % of control where 0% means no effect); conditions: HEK293 ACTOne CNG channel cells, membrane potential fluorescence; series mostly up to 22.9 µM
In short: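 Live HEK293 cells with a modified cyclic nucleotide-gated (CNG) channel report intracellular cAMP via membrane-potential dye fluorescence (ex 535/em 590 nm). Endogenous PDE-IV was targeted. Compounds were tested at up to 22.9 uM final; RO 20-1724 100 uM served as control.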

Chain of Lysosomal acid glucosylceramidase (Homo sapiens) (P04062 whole entry, looked up): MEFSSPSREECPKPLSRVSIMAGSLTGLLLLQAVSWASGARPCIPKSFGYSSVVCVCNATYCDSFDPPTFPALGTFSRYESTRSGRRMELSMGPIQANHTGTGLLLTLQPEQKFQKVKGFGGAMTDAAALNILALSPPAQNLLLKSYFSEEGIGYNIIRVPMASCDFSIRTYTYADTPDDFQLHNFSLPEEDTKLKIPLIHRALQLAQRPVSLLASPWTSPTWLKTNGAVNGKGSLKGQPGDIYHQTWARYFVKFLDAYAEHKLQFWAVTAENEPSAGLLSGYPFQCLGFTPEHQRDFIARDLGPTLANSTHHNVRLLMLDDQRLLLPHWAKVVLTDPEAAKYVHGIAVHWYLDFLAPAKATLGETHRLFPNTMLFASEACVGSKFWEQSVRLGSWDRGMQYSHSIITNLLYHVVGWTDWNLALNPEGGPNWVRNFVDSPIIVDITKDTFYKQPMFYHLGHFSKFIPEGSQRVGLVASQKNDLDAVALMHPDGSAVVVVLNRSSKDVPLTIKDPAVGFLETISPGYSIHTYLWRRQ
Chain of Glucocorticoid receptor (Homo sapiens) (P04150 whole entry, looked up, the tested form may be a part): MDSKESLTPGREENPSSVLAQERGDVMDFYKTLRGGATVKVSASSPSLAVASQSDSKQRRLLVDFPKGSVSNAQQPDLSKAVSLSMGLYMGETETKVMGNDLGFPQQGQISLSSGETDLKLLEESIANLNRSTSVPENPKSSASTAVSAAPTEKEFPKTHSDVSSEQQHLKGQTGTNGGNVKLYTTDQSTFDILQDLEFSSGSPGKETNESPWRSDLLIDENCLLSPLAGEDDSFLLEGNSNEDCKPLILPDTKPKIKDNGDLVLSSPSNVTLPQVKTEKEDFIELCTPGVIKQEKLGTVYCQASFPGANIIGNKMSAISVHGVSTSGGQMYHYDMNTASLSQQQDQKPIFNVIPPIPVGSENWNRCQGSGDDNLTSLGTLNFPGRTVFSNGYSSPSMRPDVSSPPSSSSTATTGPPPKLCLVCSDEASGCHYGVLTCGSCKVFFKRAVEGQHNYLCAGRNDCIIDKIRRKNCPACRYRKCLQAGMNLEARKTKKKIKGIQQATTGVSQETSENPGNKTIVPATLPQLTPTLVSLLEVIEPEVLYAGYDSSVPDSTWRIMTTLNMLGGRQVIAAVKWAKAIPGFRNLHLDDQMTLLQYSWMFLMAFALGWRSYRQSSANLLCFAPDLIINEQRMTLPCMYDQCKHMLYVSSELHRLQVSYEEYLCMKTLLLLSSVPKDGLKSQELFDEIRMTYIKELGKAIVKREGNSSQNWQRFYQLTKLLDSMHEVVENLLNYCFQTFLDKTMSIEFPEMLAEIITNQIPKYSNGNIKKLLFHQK
Chain of Cytochrome P450 1A2 (Homo sapiens) (P05177 whole entry, looked up): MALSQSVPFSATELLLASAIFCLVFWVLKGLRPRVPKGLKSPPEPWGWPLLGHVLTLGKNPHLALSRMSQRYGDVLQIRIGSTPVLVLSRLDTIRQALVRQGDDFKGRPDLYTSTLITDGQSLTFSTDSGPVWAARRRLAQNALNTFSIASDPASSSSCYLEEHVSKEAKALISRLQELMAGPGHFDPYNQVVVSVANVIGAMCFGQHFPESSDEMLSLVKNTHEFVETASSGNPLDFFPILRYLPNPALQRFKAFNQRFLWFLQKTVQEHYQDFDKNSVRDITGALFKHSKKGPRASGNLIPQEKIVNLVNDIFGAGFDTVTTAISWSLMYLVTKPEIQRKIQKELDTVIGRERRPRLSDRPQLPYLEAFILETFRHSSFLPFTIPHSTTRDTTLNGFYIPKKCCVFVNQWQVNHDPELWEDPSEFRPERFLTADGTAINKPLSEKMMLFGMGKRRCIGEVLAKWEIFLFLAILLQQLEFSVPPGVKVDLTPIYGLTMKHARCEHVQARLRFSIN
Chain of 3',5'-cyclic-AMP phosphodiesterase 4B (Homo sapiens) (Q07343 whole entry, looked up): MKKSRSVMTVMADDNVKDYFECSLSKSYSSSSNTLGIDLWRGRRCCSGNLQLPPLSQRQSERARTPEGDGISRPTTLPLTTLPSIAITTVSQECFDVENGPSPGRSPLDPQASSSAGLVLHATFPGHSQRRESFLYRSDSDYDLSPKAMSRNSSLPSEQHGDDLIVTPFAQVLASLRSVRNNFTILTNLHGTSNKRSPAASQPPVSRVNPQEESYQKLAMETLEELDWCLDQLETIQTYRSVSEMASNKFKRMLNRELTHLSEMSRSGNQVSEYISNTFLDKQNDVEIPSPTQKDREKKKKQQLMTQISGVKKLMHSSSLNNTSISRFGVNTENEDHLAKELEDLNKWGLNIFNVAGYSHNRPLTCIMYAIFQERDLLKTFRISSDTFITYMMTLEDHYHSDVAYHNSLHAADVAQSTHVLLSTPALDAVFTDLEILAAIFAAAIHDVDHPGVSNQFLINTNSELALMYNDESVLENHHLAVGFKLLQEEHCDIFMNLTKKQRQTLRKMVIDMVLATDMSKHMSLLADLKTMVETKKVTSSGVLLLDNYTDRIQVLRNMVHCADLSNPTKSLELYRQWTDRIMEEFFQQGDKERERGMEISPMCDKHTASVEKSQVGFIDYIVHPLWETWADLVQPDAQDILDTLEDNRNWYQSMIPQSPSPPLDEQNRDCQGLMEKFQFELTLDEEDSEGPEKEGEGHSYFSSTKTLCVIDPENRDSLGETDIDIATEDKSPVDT

Compound	Potency [1] [µM]	activity change, negative = inhibition [2] [%]	Potency [3]	activity change, negative = inhibition [4] [%]	activity, negative = inhibition [5] [%]	Potency [6] [µM]	Potency [7] [µM]	Potency [8]	Potency [9]	activity change, negative = inhibition [3]
O=C(O)c1cccc(OCCO)c1	> 11.4	7.9	inactive	-28.1	13.6	> 46	> 9.22	inactive	inactive	
NCCc1nc(-c2nc(C(=O)O)cs2)cs1	> 11.4	-1.29	inactive	-25.9	-10	> 46	> 9.22	inactive	inactive	
CC(C)=NNc1ncnc2nc[nH]c12	> 11.4	-3.94	0.794 µM (active)	3.34	8.2	> 46	> 9.22	inactive	inactive	
O=P(O)(CCP(=O)(O)c1ccccc1)c1ccccc1	> 11.4	-9.71	inactive	12.9	1.66	> 46	> 9.22	inactive	inactive	
CC1(C)OC[C@@H]2O[C@H](n3cnc4c(N)nc(Cl)nc43)[C@@H](OS(C)(=O)=O)[C@@H]2O1	> 11.4	-1.96		-7	-0.333	> 46	> 9.22	inactive	inactive	-14.5% [at 2.29 µM]
COc1ccc2c3c([nH]c2c1)[C@H]1C[C@@H]2[C@@H](C[C@@H](O)[C@H](OC)[C@H]2C(=O)O)CN1CC3	> 11.4	-5.49	inactive	0.887	-7.32	> 46	> 9.22	inactive	inactive	
c1cc(CNCCN2CCNCC2)ccn1	> 11.4	-6.63	inactive	3.58	-1.72	> 46	> 9.22	inactive	inactive	
NS(=O)(=O)c1cc(C(=O)O)c(O)c2ccccc12	> 11.4	15.8	inactive	12.4	10.7	> 46	> 9.22	inactive	inactive	
N[C@@H](Cc1[nH]nc2ccccc12)C(=O)O	> 11.4	5.54	inactive	-12.5	-0.642	> 46	> 9.22	inactive	inactive	
O=C(O)[C@H](CCc1ccccc1)N1C(=O)c2ccccc2C1=O	> 11.4	-11.9		-3.82	8.91	> 46	> 9.22	inactive	inactive	-9.6% [at 2.29 µM]
CN(C(=O)c1ccncc1)c1ccccc1	> 11.4	-3.23	inactive	6.33	0.69	> 46	> 9.22	inactive	inactive	
C/C(=N/Nc1nc(C)cc(=O)[nH]1)C(=O)O	> 11.4	1.69	inactive	1.78	-0.204	> 46	> 9.22	inactive	inactive	
O=C(O)[C@H](CCc1ccccn1)c1ccccc1	> 11.4	-0.682	inactive	-1.01	0.534	> 46	> 9.22	inactive	inactive	
Cc1ccc(/C(C#N)=C/c2cccc([N+](=O)[O-])c2)cc1	> 11.4	15.2	3.98 µM (active)	-0.124	11.8	> 46	> 9.22	inactive	inactive	
C[C@@H](N1CCOCC1)[C@@](O)(c1ccccc1)c1ccccn1	> 11.4	2.55		12.6	4.17	> 46	> 9.22	inactive	inactive	-2.5% [at 2.29 µM]
